Measured values: PubChem BioAssay (NCATS)
Records with an inconclusive call do not appear. Unmarked numbers belong to inactive results. The source made the active and inactive calls. The call rests on the fitted dose curve; in most records, active means well fitted inhibition curve with a large enough effect; inconclusive means small, poorly fitted or top-dose-only effect; inactive means flat fitted curve, though single readings scatter.

These molecules were tested on Zika virus NS2B-NS3 protease (assay: Primary screen GU AMC qHTS for Zika virus inhibitors (AID 1347154;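 further: 0% = no-inhibitor control and -100% = no-enzyme control; nearly all actives have a fitted effect of over 70% in size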)). Settings: Zika NS2B-NS3 unlinked protease, AMC fluorogenic substrate; series mostly up to 54.1 µM; activity change, negative = inhibition: at the top concentration.
Summary of the method: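 Unlinked Zika NS2B hydrophilic domain–NS3 protease complex at 25 nM in 10 mM Tris-HCl pH 8.0, 0.01% Tween 20, with an AMC peptide substrate. Fluorescence change (340/450 nm) over 15 min at room temperature, normalized to controls, fitted to 4-parameter Hill.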

Structure (SMILES) | activity change, negative = inhibition | Potency
COc1cc(C(=O)NCCCCCC(=O)O)cc(OC)c1OC | 1.29% | 
COc1ccc(O)cc1 | -1.98% | 
Cc1[nH]c(C)c(Cl)c(=O)c1Cl | 1.07% [at 25.8 µM] | 
O=c1[nH]cnc2nc[nH]c12 | -4.47% | 
COc1ccc(Cc2cnc(N)nc2N)cc1OC | 0.915% | 
O=C1c2ccccc2C(=O)C1c1ccc(Br)cc1 | -13.4% | 
N[C@@H](Cc1ccc(O)cc1)C(=O)O | 5.3% [at 6.83 µM] | 
O=C(Cn1ccnc1[N+](=O)[O-])NCc1ccccc1 | -1.41% | 
NS(=O)(=O)c1cc(C2(O)NC(=O)c3ccccc32)ccc1Cl (stereo unspecified) | 1.17% | 
O=C1C(c2[nH]c3ccccc3c2O)=Nc2ccccc21 | -2.43% | 
CC(C)=CCC/C(C)=C/CO | -1.39% | 
CC(C)c1cc2c(cc1S(=O)(=O)O)[C@@]1(C)CCC[C@@](C)(C(=O)O)[C@@H]1CC2 | -2.63% | 
CC[N+](C)(CC)CCOC(=O)C1c2ccccc2Oc2ccccc21 | -2.52% | 
O=C1c2ccccc2S(=O)(=O)N1CCCCN1CCN(c2ncccn2)CC1 |  | inactive
O=C(NCC(O)CO)c1c(I)c(C(=O)NCC(O)CO)c(I)c(N(CCO)C(=O)CO)c1I (stereo unspecified) | -0.492% | 
CC(=O)N[C@H]1[C@H]([C@H](O)[C@H](O)CO)OC(C(=O)O)=C[C@@H]1N=C(N)N | 3.3% | 
NC(=O)c1ccc([N+](=O)[O-])cc1Cl | -3.29% | 
O=S1(=O)OC(c2ccc(O)cc2)(c2ccc(O)cc2)c2ccccc21 | -5.61% | 

Structure (SMILES) | activity change, negative = inhibition | Potency
CCCCC1(COC(=O)CCC(=O)O)C(=O)N(c2ccccc2)N(c2ccccc2)C1=O | 2.93% | 
C=CCOc1ccccc1OCC(O)CNC(C)C (stereo unspecified) | -2.79% | 
O=C(O)COC(=O)Cc1ccccc1Nc1c(Cl)cccc1Cl | 2.23% | 
CCS(=O)(=O)CCn1c([N+](=O)[O-])cnc1C | -3.48% | 
NCC1CCC(C(=O)Oc2ccc(CCC(=O)O)cc2)CC1 (stereo unspecified) | 3.28% | 
COC(=O)c1ccccc1C(=O)c1ccc(OCCN2CCCCC2)cc1 | 5.9% | 
CC(C(=O)O)c1ccc2c(c1)Cc1cccnc1O2 (stereo unspecified) | -1.36% | 
O=C(NCN1CCOCC1)c1cnccn1 | -1.13% | 
O=C(CCBr)N1CCN(C(=O)CCBr)CC1 | -0.152% | 
C[C@@H](c1ncncc1F)C(O)(Cn1cncn1)c1ccc(F)cc1F (stereo partly specified) | 7.44% | 
CC(=O)N(CC(O)CO)c1c(I)c(C(=O)NCC(O)CO)c(I)c(C(=O)NCC(O)CO)c1I (stereo unspecified) | -2.08% | 
COc1cc(O)cc(O)c1 | -3.89% | 
CCCNC(C)(C)COC(=O)c1ccccc1 | -1.13% | 
c1ccc2[nH]ccc2c1 | -0.191% | 
CC(=O)SC[C@@H](Cc1ccccc1)C(=O)NCC(=O)OCc1ccccc1 | -5.05% | 
Nc1ccncc1N | -1% | 
NNC(=O)CP(=O)(c1ccccc1)c1ccccc1 | -8.46% | 
CC(=O)NS(=O)(=O)c1ccc(N)cc1 | 1.6% | 
